According to paper PMC5540273 (PLoS ONE, 2017):

Assays:
Conditions in all cases: concentration: 1 μM,replicates: in singlicate; n = 1
IKK-alpha = system: T1, IKK-alpha
T1 construct: gene CHUK

IKK-beta = system: T2, IKK-beta
T2 construct: gene IKBKB

IKK-epsilon = system: T3, IKK-epsilon
T3 construct: gene IKBKE

INSRR = system: INSRR
INSR = system: INSR
IRAK1 = system: IRAK1
IRAK3 = system: IRAK3
IRAK4 = system: IRAK4
ITK = system: ITK
[1] = system: JAK1(JH1domain-catalytic)
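Further: KINOMEscan kinase panel screen.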

Row | Compound | %Inh (IKK-alpha) [%] | %Inh (IKK-beta) [%] | %Inh (IKK-epsilon) [%] | %Inh (INSRR) [%] | %Inh (INSR) [%] | %Inh (IRAK1) [%] | %Inh (IRAK3) [%] | %Inh (IRAK4) [%] | %Inh (ITK) [%] | %Inh [1] [%]
1 | Cc1ccc(Nc2ccnc(Nc3ccc4c(c3)CS(=O)(=O)C4)n2)cc1O.Cl [GW579362] | 62 | 87 | 91 | 22 | 53 | 99.1 | 91 | 87 | 38 | 92.4
2 | COc1cc2c(Nc3ccc(NC(=O)c4ccccc4)cc3)ncnc2cc1OCCCN1CCOCC1 [GSK301329] | 0 | 4 | 0 | 0 | 0 | 5 | 26 | 11 | 26 | 0
3 | O=C(Nc1ccccc1)c1cccc(Oc2ccc3nccn3n2)c1 | 0 | 0 | 91.5 | 86 | 0 | 25 | 3 | 21 | 0 | 0
4 | COc1cccc(OC)c1C(=O)Nc1cccc(-c2nn3ccccc3c2-c2ccnc(Nc3cccc(F)c3)n2)c1 [GSK361065] | 0 | 0 | 4 | 0 | 0 | 0 | 0 | 0 | 93.8 | 0
5 | CC(C)S(=O)(=O)N1CCN(Cc2ccc3c(c2)nc(NC(=O)c2ccsc2)n3C[C@H](O)c2ccccc2)CC1 [GW635815] | 20 | 13 | 52 | 27 | 67 | 90 | 49 | 80 | 97.6 | 5
6 | Cc1ccc(CC(=O)N2CCc3cc(-c4cn(C)c5ncnc(N)c45)ccc32)cc1 [GSK2634758] | 1 | 0 | 36 | 12 | 4 | 13 | 0 | 0 | 13 | 6
7 | O=C(Nc1ccc(Oc2ccc3nc(NC(=O)C4CC4)cn3n2)c(F)c1)c1cccn(-c2ccccc2)c1=O | 0 | 0 | 0 | 0 | 0 | 0 | 0 | 0 | 1 | 8
8 | Cl.c1ccc(Oc2ccc(Nc3ccnc4cc(-c5ccc(CN6CCNCC6)o5)ccc34)cc2)nc1 [GW567142] | 0 | 0 | 42 | 0 | 20 | 0 | 0 | 5 | 2 | 21
9 | CC(=O)Nc1ccc(-c2cc3ncnc(SCC(=O)O)c3s2)cc1 | 0 | 0 | 0 | 10 | 0 | 78 | 52 | 0 | 2 | 0
10 | O=C(Nc1n[nH]c2cc(-c3ccco3)ccc12)C1CC1 [SB-737447] | 0 | 0 | 0 | 5 | 2 | 0 | 0 | 0 | 0 | 2
11 | Cc1n[nH]c2cc(Nc3ccnc(Nc4cccc(CN5CCOCC5)c4)n3)ccc12 [GW682569] | 0 | 25 | 38 | 0 | 7 | 79 | 89 | 87 | 1 | 48
12 | COc1ccc(Nc2nccc(N3CCC(NC(=O)c4cccc(C#N)c4)C3)n2)cc1 (centres unmarked) [GSK1379730] | 0 | 6 | 0 | 0 | 0 | 10 | 0 | 3 | 14 | 6
13 | CS(=O)(=O)c1cccc(CNc2nc(Nc3ccc4c(c3)[C@@H]3C[C@@H]4CNC3=O)ncc2C(F)(F)F)c1 | 5 | 0 | 87 | 74 | 94.5 | 39 | 0 | 0 | 49 | 93
14 | CN1CCN(CCCNc2nccc(-c3c(-c4ccc(F)cc4)nn4cc(C(N)=O)ccc34)n2)CC1 [GW622475] | 0 | 0 | 39 | 0 | 2 | 29 | 0 | 11 | 10 | 5
15 | Cn1ccc2ncnc(Oc3ccc(NC(=O)Nc4cnn(C(C)(C)C)c4)c(Cl)c3)c21 | 29 | 17 | 10 | 3 | 11 | 43 | 0 | 20 | 2 | 6
16 | Cc1nnc(-c2ccc3occ(-c4ccc(S(C)=O)cc4)c3n2)o1 (centres unmarked) | 0 | 0 | 0 | 0 | 0 | 0 | 0 | 0 | 8 | 8
17 | C[C@@H]1CNc2c(sc3ccc4nc(-c5ccc(O)cc5)ccc4c23)C(=O)N1 | 27 | 24 | 14 | 0 | 7 | 97.1 | 14 | 14 | 3 | 0
